Experimental data from PubChem BioAssay (NCI).
This is part of a sample that, as a whole, favours compounds with a hit. Of some 79,000 tested, about 15% had one in any assay. Unmarked numbers belong to inactive results. The source made the active and inactive calls. Rule as the data show it: active = growth inhibition above about 70%; inactive = the rest. Where a SMILES comes first, the peptide text is derived from it. [ ]: non-standard residue; d: D form. The star is where a group is joined. ξ: configuration not given here. NMeY = CN[C@@H](Cc1ccc(O)cc1)C(=O)O; Cbz = O=C(OCc1ccccc1)*; ξA = CC(N)C(=O)O

Columns and labels:
[1] = NCI Yeast Anticancer Drug Screen. Data for the rad50 strain (AID 155);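 also: 0% = growth of vehicle-only cultures of the same strain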; conditions: S. cerevisiae rad50 strain growth inhibition; at 50.0 µM; hits give high values
How it was run: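 Genetically altered yeast (DNA repair pathway); compound treatment; growth inhibition vs vehicle ctrl.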

[2] = NCI Yeast Anticancer Drug Screen. Data for the mec2-1 strain (AID 157); conditions: S. cerevisiae mec2-1 strain, at 50.0 µM, hits give high values
How it was run: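 mec2-1 yeast strain, carrying an alteration in DNA damage repair or cell cycle control, was exposed to compounds; growth inhibition was measured relative to vehicle-treated controls.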

[3] = NCI Yeast Anticancer Drug Screen. Data for the sgs1 mgt1 strain (AID 161);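 also: 0% = growth of cultures given vehicle only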; conditions: S. cerevisiae sgs1 mgt1 strain, at 50.0 µM, hits give high values
How it was run: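 Growth of a repair-deficient yeast mutant was monitored after compound treatment and expressed as inhibition relative to vehicle-treated cultures.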

[4] = NCI Yeast Anticancer Drug Screen. Data for the cln2 rad14 strain (AID 165);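 also: 0% = growth equal to vehicle treated cultures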; conditions: S. cerevisiae cln2 rad14 strain, at 50.0 µM, hits give high values
How it was run: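 Yeast carrying cln2 and rad14 alterations (cell cycle control and DNA damage repair) were exposed to compounds. Growth inhibition was measured against vehicle-treated controls.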

[5] = NCI Yeast Anticancer Drug Screen. Data for the bub3 strain (AID 167); conditions: S. cerevisiae bub3 mutant strain, at 50.0 µM, hits give high values
How it was run: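 Yeast carrying a defined mutation is treated with each compound, and growth is compared with that of vehicle-exposed cells to give inhibition.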

[6] = NCI Yeast Anticancer Drug Screen. Data for the mlh1 rad18 strain (AID 175); conditions: S. cerevisiae mlh1 rad18 strain growth inhibition; at 50.0 µM; hits give high values
How it was run: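 Growth inhibition of the yeast strain was measured after compound exposure and expressed relative to vehicle-treated controls. The strain carries defined defects in DNA damage repair.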

| SMILES | growth inhibition [1] | growth inhibition [2] | growth inhibition [3] | growth inhibition [4] | growth inhibition [5] | growth inhibition [6] |
| --- | --- | --- | --- | --- | --- | --- |
| COc1ccc(C)cc1CC(=O)O | 7.5% | 3.05% | -21.4% | 4.1% | 6.25% | -9.2% |
| CCSC(COC(C)=O)(SCC)C(OC(C)=O)C(OC(C)=O)C(COC(C)=O)OC(C)=O (stereo unspecified) | 10.9% | 6.55% | -9% | -6.3% | -2.6% | 14.4% |
| C=CCC1(C)C=C(C)C(=O)C(C)=C1 | -6.05% | -7% | 18.6% | 2.55% | 16.2% | 15.1% |
| COc1ccc(C[C@@H](C(=O)N[C@@H](C)C(N)=O)N(C)C(=O)[C@@H]2CCCN2C(=O)[C@H](CC(C)C)NC(=O)C(C)NC(=O)OCc2ccccc2)cc1 (stereo partly specified) (Cbz-[ξA]LP[NMeY](Me)A-NH2) | 29.1% | 28.9% | -7.95% | -4% | -38.2% | -44.2% |
| O=C(O)CCCCC(=O)c1ccccc1 | 30.6% | 12.2% | 21% | -0.25% | 26.6% | 24.9% |
| CC1=CC(=O)N2[C@H](OC[C@@H]2C(C)C)O1 | 6.4% | -2.35% | 2.15% | 14.7% | -20.2% | 9.5% |
| COc1ccc2c(c1)OCC1=C2Oc2ccccc2C1 | 98.2% (active) | 99.3% (active) | 99.1% (active) | 98.6% (active) | 97.9% (active) | 98.8% (active) |
| CNNC(=NS(=O)(=O)c1cc(C#N)c(NNC)cc1S)NNC | 6.05% | -3.95% | -11.3% | -36.5% | -8.45% | 12.3% |
| N#Cc1nc(Nc2ccc([N+](=O)[O-])cc2)sc1N | 55.1% | 33.8% | 31.1% | 36.2% | 19.9% | 22.4% |
| CC(C)(Oc1ccc2c(=O)cc(-c3ccc(Cl)cc3)oc2c1)C(=O)Nc1c(Cl)cccc1Cl | 16.4% | -20.1% | 6.45% | -14.9% | 2.75% | 16.8% |
| CC(=O)C1C(=O)C(=O)N(c2ccccc2C)C1=O (stereo unspecified) | -25.6% | -20.6% | -13.8% | 9.45% | -24.9% | -25.4% |
| O=C1COc2cc(O)cc(O)c21 | 9.8% | 3.7% | 7.85% | 3.9% | 19.5% | 7.75% |
| Cc1cc(C(=O)O)c(C(=O)O)c(=O)[nH]1 | 0.6% | 5.8% | 0.3% | 7.1% | -1.05% | -13.9% |
| CC(=O)OC1CC[C@@]2(C)C(C1)CC(OC(C)=O)[C@@H]1C2CC(OC(C)=O)[C@]2(C)C(C(C)CC=C(c3ccc(Cl)cc3)c3ccc(Cl)cc3)CCC12 (stereo partly specified) | 0.4% | 2.8% | 3.05% | 11.1% | 20.5% | 5% |
| Nc1ccc(N(C(=O)c2ccccc2)C(=O)c2ccccc2)c(-c2ccccc2)c1 | 19.9% | 8.95% | 6.15% | 3.35% | 11.1% | 22.9% |
| CCCN(CCC)S(=O)(=O)c1ccc(NC(=O)Oc2cc(C)ccc2C(C)C)cc1 | 32.5% | 1.75% | 24.2% | 21.5% | -5.25% | 14.8% |
| Cc1[nH]c2ccccc2c1CC1CC(=O)OC1=O (stereo unspecified) | -8.35% | -18.6% | 12.5% | 6.3% | -9.15% | -7.15% |
| O=C(Nc1cccc([N+](=O)[O-])c1)Oc1ccc(-c2ccccc2)cc1 | 17.9% | 36.2% | 18.5% | -3.75% | 57.7% | 25.4% |
| COC(=O)C(CCc1ccc([N+](=O)[O-])cc1)(CCc1ccc([N+](=O)[O-])cc1)C(C)=O | 5.9% | -10% | 4.55% | -19.9% | 19.7% | 28.6% |
| O=C1C2=C(OCCO2)C(=O)C2=C1OCO2 | 12.4% | 18.4% | 28% | 7.55% | 12.2% | 4.4% |
| Brc1nc(-[n+]2ccccc2)[n-]c1Br | -0.75% | 3.75% | -13.9% | -60.5% | 1.5% | 1.4% |
